Values joined by “and” are separate entries in the source; they are usually repeats but may differ in a detail not shown here. Equal entries are not always repeated. Inconclusive results are not listed. Values without a mark were called inactive. Active and inactive are the calls of the source. Calls come from the whole dose curve; as a rule, active = well fitted inhibition curve with a large enough effect in the signal ratio in the repeat runs (not every such curve was filed as active); inconclusive = weak or mixed curves; inactive = flat fitted curve, though single readings scatter; the % refers to the signal ratio.
% is set by controls: 0 for no effect and ±100 for the full control effect; potency is the fitted concentration of half-maximal effect.

Sequence of Progesterone receptor (Homo sapiens) (P06401 whole entry, looked up): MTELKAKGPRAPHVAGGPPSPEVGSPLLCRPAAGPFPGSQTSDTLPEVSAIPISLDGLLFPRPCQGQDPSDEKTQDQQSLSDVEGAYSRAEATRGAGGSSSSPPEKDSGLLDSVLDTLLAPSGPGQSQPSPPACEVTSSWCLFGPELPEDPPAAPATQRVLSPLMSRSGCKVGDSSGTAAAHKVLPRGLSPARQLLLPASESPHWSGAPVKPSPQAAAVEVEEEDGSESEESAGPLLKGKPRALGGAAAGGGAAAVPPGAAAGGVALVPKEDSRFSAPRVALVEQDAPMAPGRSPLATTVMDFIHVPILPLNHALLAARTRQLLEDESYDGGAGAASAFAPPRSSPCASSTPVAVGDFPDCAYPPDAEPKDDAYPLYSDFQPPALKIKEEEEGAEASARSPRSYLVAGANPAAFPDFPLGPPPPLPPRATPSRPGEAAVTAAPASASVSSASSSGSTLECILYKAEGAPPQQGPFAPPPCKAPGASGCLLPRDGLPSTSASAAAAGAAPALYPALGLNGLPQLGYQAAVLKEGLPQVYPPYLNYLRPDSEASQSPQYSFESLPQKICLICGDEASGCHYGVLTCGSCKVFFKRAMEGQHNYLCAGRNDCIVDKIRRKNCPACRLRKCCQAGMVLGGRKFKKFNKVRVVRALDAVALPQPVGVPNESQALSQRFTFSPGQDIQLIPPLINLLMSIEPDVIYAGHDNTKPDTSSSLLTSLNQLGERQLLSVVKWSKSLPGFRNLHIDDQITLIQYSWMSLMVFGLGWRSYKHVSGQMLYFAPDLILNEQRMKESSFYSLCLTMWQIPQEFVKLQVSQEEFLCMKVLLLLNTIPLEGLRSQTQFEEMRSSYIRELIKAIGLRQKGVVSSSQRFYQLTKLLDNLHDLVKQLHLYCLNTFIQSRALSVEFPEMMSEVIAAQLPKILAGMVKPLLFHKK

The target of this test is Progesterone receptor (Homo sapiens) (UniProt P06401). The test is described as follows: qHTS assay to identify small molecule antagonists of the progesterone receptor (PR) signaling pathway (AID 1346795). The settings on record: PR-UAS-bla HEK293T, beta-lactamase FRET ratio, 16 h; series mostly up to 92.4 µM; activity change, negative = inhibition: at the top concentration. From the text:
National Center for Advancing Translational Sciences [NCATS]
NIH Chemical Genomics Center [NCGC]
U.S. Environmental Protection Agency [EPA]
National Institutes of Environmental Health Sciences [NIEHS]
National Toxicology Program [NTP]
U.S. Food and Drug Administration [FDA]
Progesterone receptor (PR), a nuclear hormone receptor, plays an important role in development, metabolic homeostasis and reproduction. […] Endocrine disrupting chemicals (EDCs) and their interactions with steroid hormone receptors like PR causes disruption of normal endocrine function. To identify the compounds that inhibit PR signaling, a PR-UAS-bla GripTite cell line i.e. PR-UAS-bla HEK293T (Invitrogen, Carlsbad, CA, USA) containing a beta-lactamase reporter gene under the control of an Upstream Activator Sequence (UAS) was used to screen Tox21 10K compound library.
Tox21 Assay Protocol Summary:
PR-UAS-bla HEK293T cells were dispensed at 3,000 cells/4 uL of assay medium containing 2% charcoal stripped FBS per well into black wall/clear-bottom 1536-well plates using a Multidrop Combi (ThermoFisher Scientific, Waltham, MA) dispenser. After the assay plates were incubated at a 37C and 5% CO2 for 6 hr, 23 nL of compounds dissolved in DMSO, positive controls or DMSO only was transferred to the assay plate by a Pintool station (Kalypsys, San Diego, CA), followed by addition of 1 uL (1nM as final concentration) of Promegestone (R5020) in assay medium using a BioRAPTR FRD (Flying Reagent Dispenser, Aurora Discovery, San Diego, CA). The plates were incubated at 37C and 5% CO2 for 16 hr. Then 1 uL of LiveBLAzer B/G FRET substrate was added using a FRD. After the plates were incubated at room temperature for 2 hours, fluorescence intensity was measured by an Envision plate reader (PerkinElmer, Shelton, CT).
With `OC(Cc1ccccc1Cl)(Cn1[nH]cnc1=S)C1(Cl)CC1` (configuration not stated), the Potency was 24.3 µM (active). The same measure, in the same setting: the same measure for `Oc1c(I)cc(I)cc1I`: 30.6 µM (active); for `CNC(=O)Oc1cc(C)c(SC)c(C)c1`: 27.3 µM (active); for `CCOC(=O)C(O)(c1ccc(Cl)cc1)c1ccc(Cl)cc1`: 13.8 µM (active) and 13.7 µM (active).

With `CN1CSC(=S)N(C)C1`, the Potency was 19.2 µM (active) and 8.61 µM (active). Turning to `O=C1C(I)=CC(=C(c2cc(I)c(O)c(I)c2)c2ccccc2C(=O)O)C=C1I`, the Potency is 29.8 µM (active). Take `O=S(=O)(C(Cl)(Cl)Cl)C(Cl)(Cl)Cl`: the “activity change, negative = inhibition” value is -23%. `Clc1ccccc1-c1ccccc1Cl`: the “activity change, negative = inhibition” value was -9.33%. As for `O=[N+]([O-])c1c(Cl)c(Cl)cc(Cl)c1Cl`, the “activity change, negative = inhibition” value was 9.88%. In the case of `CCN(CC)C(=O)Cl`, the “activity change, negative = inhibition” value is 3.72%. For the compound `c1ccc2c(c1)Sc1ccccc1N2CC1CN2CCC1CC2` (configuration not stated), the Potency was 26.6 µM (active). Still for that read-out and setting: the same measure for `CC1COC(Cn2cncn2)(c2ccc(Oc3ccc(Cl)cc3)cc2Cl)O1` (configuration not stated): 24.3 µM (active).

The record behind these values is PubChem BioAssay (Tox21).
